Values without a mark were called inactive. Active and inactive are the calls of the source.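 How the source made its calls: active means mean inhibition over 43.08%, the solvent-only control mean plus 3 SD; inactive means the rest.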
The compounds below were run against Nuclear receptor coactivator 3 (Homo sapiens) (UniProt Q9Y6Q9) (assay: NCOA3 GAL4-fusion reporter inhibition – cell-based, luminescence, quadruplicate, confirmation (AID 588792;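 further: 0% = DMSO treated cells and 100% = gossypol at 36 µM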)). Settings: HEK293 GAL4-SRC3 luciferase reporter, at 3.6 µM, active compounds read high.
Sequence of Nuclear receptor coactivator 3 (Homo sapiens) (Q9Y6Q9 whole entry, looked up, the tested form may be a part): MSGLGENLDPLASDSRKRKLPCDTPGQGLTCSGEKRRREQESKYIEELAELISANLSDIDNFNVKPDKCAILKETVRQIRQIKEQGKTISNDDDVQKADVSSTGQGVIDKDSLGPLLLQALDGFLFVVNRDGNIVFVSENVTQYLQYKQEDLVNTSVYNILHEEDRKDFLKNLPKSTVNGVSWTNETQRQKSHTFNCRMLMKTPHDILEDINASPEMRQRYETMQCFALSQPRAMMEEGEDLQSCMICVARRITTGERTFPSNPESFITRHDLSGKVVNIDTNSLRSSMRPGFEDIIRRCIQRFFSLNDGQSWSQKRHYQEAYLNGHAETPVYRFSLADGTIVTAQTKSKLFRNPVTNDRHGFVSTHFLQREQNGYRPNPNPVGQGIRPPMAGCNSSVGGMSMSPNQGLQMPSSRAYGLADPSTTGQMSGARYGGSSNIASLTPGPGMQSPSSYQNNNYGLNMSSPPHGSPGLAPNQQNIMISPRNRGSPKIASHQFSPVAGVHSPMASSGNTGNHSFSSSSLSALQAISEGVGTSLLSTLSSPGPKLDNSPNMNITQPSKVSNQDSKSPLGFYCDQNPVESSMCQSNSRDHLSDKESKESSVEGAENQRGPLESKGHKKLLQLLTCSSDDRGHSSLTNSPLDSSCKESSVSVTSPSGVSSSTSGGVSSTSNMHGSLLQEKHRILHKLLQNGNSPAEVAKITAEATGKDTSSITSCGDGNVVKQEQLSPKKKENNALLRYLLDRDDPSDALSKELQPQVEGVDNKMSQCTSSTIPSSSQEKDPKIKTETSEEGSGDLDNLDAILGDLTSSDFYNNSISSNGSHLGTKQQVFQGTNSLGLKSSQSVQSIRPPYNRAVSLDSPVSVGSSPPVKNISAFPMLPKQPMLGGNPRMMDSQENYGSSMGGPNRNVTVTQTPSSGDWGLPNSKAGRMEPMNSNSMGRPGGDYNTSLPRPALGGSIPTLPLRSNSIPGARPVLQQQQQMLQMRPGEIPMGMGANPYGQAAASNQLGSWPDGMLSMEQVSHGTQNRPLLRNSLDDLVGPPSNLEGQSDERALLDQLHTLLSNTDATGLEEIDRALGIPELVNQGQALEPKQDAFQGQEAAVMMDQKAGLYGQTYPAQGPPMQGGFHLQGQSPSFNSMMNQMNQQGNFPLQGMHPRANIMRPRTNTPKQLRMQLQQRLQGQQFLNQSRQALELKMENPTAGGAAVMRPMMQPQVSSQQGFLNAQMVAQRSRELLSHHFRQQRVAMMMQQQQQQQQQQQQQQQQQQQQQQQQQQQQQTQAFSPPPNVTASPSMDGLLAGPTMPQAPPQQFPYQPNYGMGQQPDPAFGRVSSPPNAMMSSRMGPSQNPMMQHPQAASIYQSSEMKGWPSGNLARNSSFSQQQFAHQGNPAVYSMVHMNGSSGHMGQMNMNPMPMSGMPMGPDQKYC

| Compound | inhibition |
| --- | --- |
| COn1c(C)c(C(C)=O)c2c3nonc3ccc21 | 22.5% |
| Cc1ccc(S(=O)(=O)Nc2ccc3c(c2)OCCO3)cc1C | 24.1% |
| CC(=O)Nc1ccc(NC(=O)c2ccc(N(Cc3ccccc3C)S(C)(=O)=O)cc2)cc1 | -0.29% |
| CCOC(=O)N1CCC(NC(=O)C2CCCN(Cc3nc(-c4ccc(CC)cc4)oc3C)C2)CC1 (stereo not given) | 18.7% |
| O=C(Nc1ccccc1Cc1ccccc1)c1ccccc1NS(=O)(=O)c1ccc(Cl)s1 | 4.01% |
| CCOc1c(Br)cc(CNC2CCCCCCC2)cc1OC | -5.01% |
| CCc1ccc([C@@H]2CC(=O)[C@@H]3CN(S(=O)(=O)c4ccccc4C)[C@H](c4ccc(Cl)cc4)C[C@@H]3N2S(=O)(=O)c2ccc(C)cc2)cc1 | 15.5% |
| Clc1ccc2nnnc(-c3ccccc3)c2c1 | 65.8% (active) |
| CCCNc1nc(OC(C(F)(F)F)C(F)(F)F)nc(OC(C(F)(F)F)C(F)(F)F)n1 | 7.26% |
| CC(=O)N1CCc2cc(S(=O)(=O)NCCC(=O)NCCc3ccc(Cl)cc3)ccc21 | -9.13% |
| [O-]C(=C(C(=S)Nc1cccc2ccccc12)[n+]1ccccc1)c1ccc2c(c1)OCCO2 | 3.21% |
| Nc1ccccc1-c1ccc([N+](=O)[O-])cc1 | 5.58% |
| CCN1CCN(c2cc(C)c3cc(NC(=S)N4CCCC(C)C4)ccc3n2)CC1 (stereo not given) | 45.3% (active) |
| CC(=O)c1ccc(Sc2nnnn2-c2ccccc2)c([N+](=O)[O-])c1 | 11.4% |
| CCOC(=O)C(=O)NNc1ccc(C)cc1 | -7.17% |
| COc1ccc(CCNc2ncnc3sccc23)cc1OC | 12% |
| O=C(Nc1ccc(S(=O)(=O)Nc2ccc(F)cc2)cc1)c1ccc(CN2CCOCC2)cc1 | 7.38% |
| Cn1nc(C(F)(F)F)c(-c2ccccc2)c1NC(=O)c1cccnc1 | 18.6% |
| O=C(NC(=S)Nc1cccc2cnccc12)c1ccccc1 | 51.4% (active) |
| Cc1c(Cl)cccc1NC(=O)CCC(=O)N/N=C/c1ccc[nH]1 | 13.6% |

| Compound | inhibition |
| --- | --- |
| COc1ccc(-c2ncncc2-c2ccc(Cl)cc2)c(O)c1 | 25.1% |
| O=C1CC(=O)OC(c2ccc([N+](=O)[O-])cc2)O1 | 26.8% |
| Cn1nnnc1Sc1ncnc2scc(-c3ccccc3)c12 | -4.36% |
| O=[N+]([O-])c1ccccc1NC1CCN(Cc2ccccc2)CC1 | -4.81% |
| O=C(CC12CC3CC(CC(C3)C1)C2)Nc1nncs1 | 15.4% |
| CSc1cccc(N/C(=N/S(=O)(=O)c2ccccc2)NN)c1 | 5.54% |
| Cc1ccsc1C(=O)C1CCCN(Cc2cccn2-c2ccc(Cl)cn2)C1 (stereo not given) | -3.2% |
| FC(F)(F)c1cccc(NC(=S)N(CCCN2CCCC2)Cc2cccn2Cc2ccc(Cl)cc2)c1 | -14.5% |
| CC1Cc2cc(-c3csc(NC(=O)Cc4ccccc4)n3)ccc2N1S(C)(=O)=O (stereo not given) | 23.8% |
| COc1ccc(CCNC(=O)C(C)n2nc(C)c3c(C)n(-c4ccc(C)cc4)nc3c2=O)c(OC)c1 (stereo not given) | 7.11% |
| O=c1[nH]c(=O)n(C2CC(O)C(CO)O2)cc1I (stereo not given) | 23.1% |
| COc1cccc(/C=N/NC(=O)CNC(=O)C(c2ccccc2)c2ccccc2)c1O | 17.2% |
| CC(=O)c1c(C)[nH]c(C(=O)Nc2ccc(Cl)c(S(=O)(=O)N3CCOCC3)c2)c1C | 18.6% |
| CCOc1cc(C(=O)N2CCC(CC3CC(c4ccc(Cl)cc4)=NO3)(C(=O)NCC3CCCCC3)CC2)cc(OCC)c1OCC (stereo not given) | 6.12% |
| CC#CC[N+](C)(C)CCCCCCCCCC | 4.4% |
| CCC(C)(C(=O)NC1CCCC1)N(C(=O)CNC(C)=O)c1ccc(C)cc1 (stereo not given) | 0.65% |
| O=C(Nc1sc2c(c1C(=O)O)CCCC2)c1ccc(Cl)cc1 | 30.9% |
| COc1ccc2nc(C)cc(Nc3ccc(N4CCN(C)CC4)cc3)c2c1 | 71.8% (active) |
| CCCCCCCOC(=O)C[N+](C)(C)CCOC1CC2CCC1(C)C2(C)C (stereo not given) | -17.6% |
| O=C(NNC(=S)NCc1ccccc1)c1ccc2c(c1)OCO2 | -11.1% |

Reference: PubChem BioAssay
